Only some compounds are listed: those with a hit (about 10% of all), similar ones and a draw of the others.
Gal4-VP16 FLuc – counter-screen for ROR gamma inhibitors: Gal4-VP16 reporter. Drosophila S2 Gal4-VP16 UAS-luciferase, luminescence, 20 h. Potency, µM (doses to about 53.6 µM), inactives show top-dose activity, negative = inhibition, hits mostly inhibitors. 310,000 tested, 3.5% active. AID 2546;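 also: Gal4-VP16 expression switched on by copper sulfate through the metallothionein promoter; % is scaled to controls: 0 for no effect and ±100 for the full control effect; nearly all actives have a fitted effect of over 50% in size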
KB-3-1 cytotox – KB-3-1 parental cell cytotoxicity; Potency, µM (titrated, usually from 46.1 µM), usual class: cytotoxic; KB-3-1 viability, CellTiter-Glo ATP luminescence, 72 h; 400,000 tested, 1.4% active; also: % is scaled to controls: 0 for no effect and ±100 for the full control effect; nearly all actives have a fitted effect of over 60% in size
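Screening of KB-3-1 cells (DMEM, 10% FBS, phenol-red free) ran from lowest to highest compound concentration; after 72 h at 37 °C viability was read luminescently and curves fitted.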
MCF10A rereplic – DNA re-replication induction in MCF 10a cells; MCF 10A DNA re-replication, Hoechst nuclear intensity, 48 h; Potency, µM (titrated, usually from 46.1 µM), for inactives: at the top dose activity, positive = re-replication, actives largely listed as activators; 350,000 tested, 2.9% active; AID 624296; also: % of control where 0% means no effect; nearly all actives have a fitted effect of over 50% in size
SW480 rereplic – DNA re-replication induction in SW480 cells. AID 624297. SW480 DNA re-replication, Hoechst DNA content imaging, 48 h. 340,000 tested, 1.8% active. Potency, µM (series often up to 46.1 µM), without a hit: at the highest dose re-replication activation, actives largely listed as activators; also: % of control where 0% means no effect; nearly all actives have a fitted effect of over 55% in size
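250 cells/well; 23 nL cpd via pin tool; 48 hr, 37 C, 5% CO2; Hoechst 40 min; imager read of total nuclear intensity, ex 405/em 500-530 nm.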
KB-V1 cytotox – kills drug-selected multidrug resistant KB-V1 cells | KB-V1 MDR cells viability, CellTiter-Glo, 72 h | AID 1347076 | Potency, µM (highest dose often 46.1 µM), hits mostly cytotoxic | 400,000 tested, 3.4% active; also: % is scaled to controls: 0 for no effect and ±100 for the full control effect; nearly all actives have a fitted effect of over 60% in size
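KB-V1 cells (P-gp-expressing MDR subline of KB-3-1) in phenol-red-free DMEM with 10% FBS were exposed to library compounds over a concentration series for 72 h at 37 degrees C. Viability read by CellTiter-Glo luminescence; concentration-effect curves fitted after normalization.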
RORg inh – inhibitors of mouse ROR gamma transcriptional activity; Drosophila S2 Gal4-RORgamma UAS-luciferase reporter, 20 h; P51450; 310,000 tested, 5.4% active; Potency, µM (doses to about 53.6 µM), for the others: at the highest dose activity change, negative = inhibition, hits mostly inhibitors; also: % is scaled to controls: 0 for no effect and ±100 for the full control effect; nearly all actives have a fitted effect of over 60% in size
Target sequence (P51450 whole entry, looked up, the tested form may be a part): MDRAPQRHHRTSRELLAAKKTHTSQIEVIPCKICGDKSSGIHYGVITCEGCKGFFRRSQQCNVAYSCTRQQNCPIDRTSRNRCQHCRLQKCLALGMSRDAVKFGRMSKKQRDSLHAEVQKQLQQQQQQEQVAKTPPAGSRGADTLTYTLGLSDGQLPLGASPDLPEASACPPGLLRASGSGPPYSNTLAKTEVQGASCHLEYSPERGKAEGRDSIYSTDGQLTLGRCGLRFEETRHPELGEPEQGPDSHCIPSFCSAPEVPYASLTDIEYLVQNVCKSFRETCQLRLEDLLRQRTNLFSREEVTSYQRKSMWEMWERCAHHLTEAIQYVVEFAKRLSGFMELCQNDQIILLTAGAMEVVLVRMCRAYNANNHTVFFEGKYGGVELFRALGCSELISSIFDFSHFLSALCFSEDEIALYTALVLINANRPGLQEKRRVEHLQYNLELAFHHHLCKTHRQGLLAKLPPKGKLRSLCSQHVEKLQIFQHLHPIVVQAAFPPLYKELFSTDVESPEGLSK
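Drosophila S2 cells stably expressing Gal4-DBD/mouse RORγ fusion under metallothionein promoter plus UAS-luciferase; compound 1 h, then 700 uM CuSO4 induction for 20 h at ambient temperature; inhibition read as reduced luminescence.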
Starred values were filed as active, the others as inactive; i = inactive; u = inconclusive; x = no result shown; [ ] = remark or other dose. Calls follow the shape of the dose curve; as a rule, active = well fitted curve in the direction sought with a large enough effect; inconclusive = small, poorly fitted or top-dose-only effect, or another doubt; inactive = no such curve, though single readings can be large; an effect the other way counts as inactive or inconclusive. Potency is read from the fitted curve at half-maximal effect.

SMILES	Gal4-VP16 FLuc	KB-3-1 cytotox	MCF10A rereplic	SW480 rereplic	KB-V1 cytotox	RORg inh
C#CC(=O)N(c1ccc(OC)cc1OC)C(C(=O)NC1CCCC1)c1cccs1 (stereo unspecified)	7.9µM*	i	u	u	i	6.3µM*
CC(C)Cc1nc(N2CCN(C(=O)c3ccccc3)CC2)c(C#N)c2c1CCC2	40µM*	i	u	15%	i	35µM*
COc1ccc(OC)c(NC(=O)CCn2c(=S)[nH]c3ccccc3c2=O)c1	-6%	i	17%	-12%	i	-32%
Nc1cc(S(=O)(=O)O)ccc1O	9%	x	x	x	x	-3%
COc1ccc(C(=O)/C=C/c2cn(CC(O)CN3CCN(C)CC3)c3ccccc23)cc1OC (stereo unspecified)	7%	i	10µM*	23µM*	i	27%
COc1ccc2c(c1)C(=O)N1[C@H]3c4cc(C)ccc4OC[C@@H]3[C@H](c3ccccc3)[C@]1(C)C(=O)N2	x	u	15µM*	u	u	x
CCC(C(=O)C(C)C(O)C(C)CCc1ccc(C)c(O)c1C(=O)O)C1OC(CC)(C2CC[C@@](O)(CC)C(C)O2)CC1C (stereo partly specified)	10µM*	x	u	u	x	u
O=C(COC(=O)c1cccc(Br)c1)NC1CCCCCCC1	x	i	x	x	i	x
NCC1O[C@@H](OC2C(N)C[C@H](N)[C@@H](O[C@H]3OC(CO)C(O)C(N)C3O)C2O)C(O)C(O)C1O (stereo partly specified)	7%	x	x	x	x	1%
COc1ccc(/C=C/C(=O)NC(=S)NNC(=O)Cc2cccs2)cc1	u	u	u	8%	u	11µM*
O=C(Nc1ccc(Cc2ccncc2)cc1)c1ccc(S(=O)(=O)N2CCOCC2)cc1	7.1µM*	i	-1%	-7%	u	-41%
COc1ccc(F)c(CN2CCCC(CO)(Cc3cccc(Cl)c3)C2)c1 (stereo unspecified)	-4%	i	16%	6%	i	-2%
COc1ccc(-c2sc3ccc(N4CCOCC4)cc3c2C#CCO)cc1	x	i	12µM*	u	i	x
CCOc1cc(S(=O)(=O)n2cc(-c3ccc(F)cc3)c(N)n2)cc(OCC)c1OCC	8%	u	15%	u	16µM*	-32%
Cc1cccc(C(=O)NNC(=O)c2ccc(Cl)cc2)c1O	-66%	u	-2%	u	i	u
CC(C)(C)c1ccc2cccc(F)c2n1	x	i	x	x	i	x
O=C1C=CCC(/C=C/c2ccccc2)O1 (stereo unspecified)	u	u	15µM*	16µM*	u	u
CCc1ccc2[nH]cc(S(=O)(=O)c3ccc(C)c(C)c3)c(=O)c2c1	-22%	i	27%	-10%	i	u
Cn1c(=O)c2[nH]c(CN(Cc3ccccc3)Cc3ccccc3)nc2n(C)c1=O	-2%	i	4%	-8%	8.2µM*	-38%
COc1ccc(NC(=S)Nc2ccccc2OC)c(OC)c1	1%[10 µM]	i	2%	10%	i	14%
S=C(Nc1ccccc1Oc1ccccc1)NC1CCCC1	7.1µM*	i	3%	5%	i	3.2µM*
O=C(NCC(c1cccs1)S(=O)(=O)c1cccs1)c1ccc(C(F)(F)F)cc1 (stereo unspecified)	x	i	x	x	i	x
CN(CCCNC(=O)Cn1ncc2c([nH]c3ccccc32)c1=O)Cc1ccccc1	x	i	x	x	i	x
N#CC1=C(N)OC2=C(CCc3ccccc32)C1c1ccccc1Cl (stereo unspecified)	-10%	u	2.9µM*	8.2µM*	4.6µM*	-32%
COc1ccc(OC)c(C2CC(=O)c3c([nH]c(C(=O)OCC4CCCO4)c3C)C2)c1 (stereo unspecified)	1%	9.2µM*	15µM*	u	u	20%
Cc1ccc[n+](C(C(=S)NCc2ccco2)=C([O-])c2ccccc2Cl)c1	x	i	12%	2%	21µM*	x
CNc1ccnc(-c2cccc(NS(C)(=O)=O)c2)n1	0%	x	x	x	x	8%

Source: PubChem (National Center for Advancing Translational Sciences (NCATS))
